{
  "source": "ChEMBL document CHEMBL1157539",
  "about": "“Thousands of chemical starting points for antimalarial lead identification” (Nature, 2010)",
  "data": [
    {"test_system": "HepG2", "assay": "GSK_TCMDC: Percent inhibition of human HepG2 cell line. Test compounds present at 10uM.", "type": "functional", "units": {"Inhibition": "%"}, "values": [
      {"smiles": "COC(=O)c1cc(C(=O)CN(Cc2ccccc2)C(C)C)ccc1O.Cl", "Inhibition": 7},
      {"smiles": "COc1ccc(NC(=O)[C@H](CC(C)C)Nc2cc(C)nc(NCCc3ccccc3OC)n2)cc1.O=C(O)C(F)(F)F", "Inhibition": 9},
      {"smiles": "Cc1ccc(NC(=O)Nc2cccc(Cl)c2)cc1-c1ccc(C(=O)Nc2ccncc2)cc1", "Inhibition": 67},
      {"smiles": "Cc1c(S(=O)(=O)Nc2ccc3ccn(CCN(C)C)c3c2)sc2ccc(Cl)cc12.Cl", "Inhibition": 15}
    ]}
  ]
}
